{"source": "paper PMC5540273", "about": "(PLoS ONE, 2017);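 also: KINOMEscan kinase panel screen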", "data": [{"system": "DMPK", "settings": "concentration: 1 μM, replicates: in singlicate; n = 1", "units": {"%Inh": "%"}, "values": [{"smiles": "COc1cccc(C2=C(Nc3cc(Cl)c(O)c(Cl)c3)C(=O)NC2=O)c1", "note": "[SB-390767]", "%Inh": 0}, {"smiles": "Cc1ccccc1Cn1ccn2c(=O)cc(N3CCOCC3)nc12", "note": "[GSK2269905]", "%Inh": 0}, {"smiles": "Fc1ccc(-c2nn3cccc(F)c3c2-c2ccncc2)cc1", "note": "[GW475620]", "%Inh": 28}, {"smiles": "Cc1nccc(-c2c(-c3ccc(F)cc3)ncn2CCCN2CCOCC2)n1.Cl", "note": "[SB-282975]", "%Inh": 22}, {"smiles": "Cc1cccc2c(-c3ccncn3)c(-c3ccc(F)cc3)nn12", "note": "[GW515532]", "%Inh": 0}, {"smiles": "COc1ccc(Nc2nccc(NCCNC(=O)Nc3cc(C)ccc3C)n2)cc1", "note": "[GSK1379899]", "%Inh": 0}, {"smiles": "Nc1nccc(-c2c(-c3ccc(F)cc3)ncn2C2CCN(Cc3ccccc3)CC2)n1", "note": "[SB-219980]", "%Inh": 0}, {"smiles": "CS(=O)(=O)Cc1ccc(Nc2nccc(-c3c(-c4cccc(NC(=O)C5CCCCC5)c4)nn4ncccc34)n2)cc1", "note": "[GSK350559]", "%Inh": 0}, {"smiles": "Cc1ccc(NC(=O)Nc2ccc(Cl)c(C(F)(F)F)c2)cc1-c1ccc(C(=O)Nc2ccncc2)cc1", "note": "[GSK1398470]", "%Inh": 0}, {"smiles": "O=c1cc(N2CCOCC2)nc2n(Cc3ccccc3F)ccn12", "note": "[GSK2297428]", "%Inh": 0}, {"smiles": "O=C(Nc1n[nH]c2nc(-c3ccco3)c(Br)cc12)C1CCN(Cc2ccccc2)C1.O=C(O)[C@H](O)[C@@H](O)C(=O)O", "note": "(stereo not drawn) [SB-742034]", "%Inh": 0}, {"smiles": "CCn1c(-c2c(N)noc2C)nc2cnccc21", "note": "[SB-737856]", "%Inh": 0}, {"smiles": "Cn1cnc2c(N)ncnc21", "note": "[SKF-97623]", "%Inh": 0}, {"smiles": "O=C(Nc1n[nH]c2cc(-c3ccsc3)ccc12)C1CC1", "note": "[SB-732932]", "%Inh": 0}, {"smiles": "CN1c2ccc(-c3ccc(C(N)=O)cc3)cc2-c2[nH]ncc2S1(=O)=O", "%Inh": 0}, {"smiles": "Cl.Cl.Cl.N#Cc1ccc(CCNc2nccc(-c3cccc(CN4CCNCC4)c3)n2)cc1", "note": "[GSK2137462]", "%Inh": 10}, {"smiles": "Cn1cncc1C(=O)NC1CCN(c2ccnc(Nc3ccc(F)cc3)n2)C1", "note": "(stereo not drawn) [GSK1379717]", "%Inh": 0}, {"smiles": "CS(=O)(=O)CCNCc1nc(-c2ccc3ncnc(Nc4ccc5c(cnn5Cc5ccccc5)c4)c3c2)cs1.Cl.Cl", "note": "[GW569716]", "%Inh": 0}, {"smiles": "Cc1cnc(N)c(/C=C/c2cncc(C(=O)NCCc3ccc(Cl)cc3Cl)c2)c1.Cl", "note": "[GSK190937]", "%Inh": 0}, {"smiles": "CNCc1ccc2nc(NC(=O)c3ccc(C(C)(C)C)cc3)cn2c1", "%Inh": 7}, {"smiles": "CNc1cc(-c2ccc3c(N)n[nH]c3c2)nc(N)n1", "note": "[GSK2224810]", "%Inh": 0}, {"smiles": "CNc1nc(-c2ccc3c(N)n[nH]c3c2)cc(N2C[C@@H](C(=O)Nc3ccccc3)CC[C@H]2C)n1", "note": "[GSK2298859]", "%Inh": 0}, {"smiles": "COc1ccc(Nc2nccc(N3CCC(NC(=O)c4cc5ccccc5s4)C3)n2)cc1", "note": "(stereo not drawn) [GSK1379738]", "%Inh": 0}, {"smiles": "COc1ccc(CSc2nnc(-c3ccc4nccn4c3)o2)cc1C(F)(F)F", "%Inh": 41}]}]}
